Test results taken from PubChem BioAssay (EPA / NIEHS).
Where “and” joins values, the source holds several entries; their conditions need not be identical. Equal values may be shown once. Results filed as inconclusive are left out. Where a structure was tested more than once in an assay, its records may differ in their call. Calls of active or inactive are those of the source. The calls were made as follows, unless noted: active = hit-call score of the fitted dose curve at least 0.9, where 1 is the maximum; inactive = score below 0.9.

What was measured:
[1] = molecular target: human RAR-related Orphan Receptor gamma (RORg), RORC (gene 6097) (UniProt P51449); experiment: ATG_RORg_TRANS: Attagene TRANS-FACTORIAL HepG2 Assay for human RAR-related Orphan Receptor gamma (RORg) (AID 2283011; active = hit-call score of the fitted dose curve at least 0.9, where 1 is the maximum;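 as to AC50: potency for induction of reporter transcripts above DMSO so activators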)
Chain of human RAR-related Orphan Receptor gamma (RORg), RORC (gene 6097) (P51449 whole entry, looked up, the tested form may be a part): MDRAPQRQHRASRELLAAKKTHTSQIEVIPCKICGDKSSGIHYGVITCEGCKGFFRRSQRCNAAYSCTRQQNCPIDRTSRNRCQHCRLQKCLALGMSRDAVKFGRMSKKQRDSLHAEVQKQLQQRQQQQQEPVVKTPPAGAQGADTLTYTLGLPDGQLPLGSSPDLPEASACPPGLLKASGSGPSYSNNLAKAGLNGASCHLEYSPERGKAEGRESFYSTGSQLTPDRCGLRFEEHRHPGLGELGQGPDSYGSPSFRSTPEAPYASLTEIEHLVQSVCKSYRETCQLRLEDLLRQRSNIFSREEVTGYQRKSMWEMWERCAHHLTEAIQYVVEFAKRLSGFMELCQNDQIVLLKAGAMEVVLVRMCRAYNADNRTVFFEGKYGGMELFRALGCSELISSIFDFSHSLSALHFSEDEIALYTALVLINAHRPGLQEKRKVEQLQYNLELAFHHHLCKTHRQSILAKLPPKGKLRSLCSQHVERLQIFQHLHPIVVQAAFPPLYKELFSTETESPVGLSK
Method in brief: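 Transient MRTU transfection of HepG2 (TRANS format, exogenous NR-Gal4 chimera). 24 h dosing. Total RNA → oligo(dT) RT → PCR → 6-FAM labelling → HpaI cut → CE. Gain vs DMSO.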

[2] = molecular target: human Retinoid X Receptor beta (RXRb), RXRB (gene 6257) (UniProt P28702); experiment: ATG_RXRb_TRANS: Attagene TRANS-FACTORIAL HepG2 Assay for human Retinoid X Receptor beta (RXRb) (AID 2283013; active = hit-call score of the fitted dose curve at least 0.9, where 1 is the maximum)
Chain of human Retinoid X Receptor beta (RXRb), RXRB (gene 6257) (P28702 whole entry, looked up, the tested form may be a part): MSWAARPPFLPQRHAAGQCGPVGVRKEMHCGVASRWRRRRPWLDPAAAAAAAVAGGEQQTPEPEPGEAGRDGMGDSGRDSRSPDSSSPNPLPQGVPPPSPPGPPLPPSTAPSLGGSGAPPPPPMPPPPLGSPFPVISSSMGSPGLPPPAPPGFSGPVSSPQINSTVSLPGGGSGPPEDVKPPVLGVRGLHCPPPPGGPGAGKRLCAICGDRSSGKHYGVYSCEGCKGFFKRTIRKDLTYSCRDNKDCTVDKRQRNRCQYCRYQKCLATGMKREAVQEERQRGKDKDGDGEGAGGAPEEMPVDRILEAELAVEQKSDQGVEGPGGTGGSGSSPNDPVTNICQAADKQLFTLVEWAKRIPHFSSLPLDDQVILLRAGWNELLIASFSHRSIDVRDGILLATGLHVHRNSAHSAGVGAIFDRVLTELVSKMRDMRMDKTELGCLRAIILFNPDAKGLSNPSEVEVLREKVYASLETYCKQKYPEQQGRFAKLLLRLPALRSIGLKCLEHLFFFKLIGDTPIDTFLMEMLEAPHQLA
Method in brief: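 Read-out: reporter mRNA induction via RT-PCR plus capillary electrophoresis fluorescence, analysed as signal increase relative to DMSO. Cells were human HepG2, transiently transfected with GAL4-UAS reporter constructs and chimeric receptor-Gal4 fusions, dosed for 24 h.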

[3] = molecular target: human Thyroid Receptor alpha (THRa1), THRA (gene 7067) (UniProt P10827); experiment: ATG_THRa1_TRANS: Attagene TRANS-FACTORIAL HepG2 Assay for human Thyroid Receptor alpha (THRa1) (AID 2283014; active = hit-call score of the fitted dose curve at least 0.9, where 1 is the maximum)
Chain of human Thyroid Receptor alpha (THRa1), THRA (gene 7067) (P10827 whole entry, looked up, the tested form may be a part): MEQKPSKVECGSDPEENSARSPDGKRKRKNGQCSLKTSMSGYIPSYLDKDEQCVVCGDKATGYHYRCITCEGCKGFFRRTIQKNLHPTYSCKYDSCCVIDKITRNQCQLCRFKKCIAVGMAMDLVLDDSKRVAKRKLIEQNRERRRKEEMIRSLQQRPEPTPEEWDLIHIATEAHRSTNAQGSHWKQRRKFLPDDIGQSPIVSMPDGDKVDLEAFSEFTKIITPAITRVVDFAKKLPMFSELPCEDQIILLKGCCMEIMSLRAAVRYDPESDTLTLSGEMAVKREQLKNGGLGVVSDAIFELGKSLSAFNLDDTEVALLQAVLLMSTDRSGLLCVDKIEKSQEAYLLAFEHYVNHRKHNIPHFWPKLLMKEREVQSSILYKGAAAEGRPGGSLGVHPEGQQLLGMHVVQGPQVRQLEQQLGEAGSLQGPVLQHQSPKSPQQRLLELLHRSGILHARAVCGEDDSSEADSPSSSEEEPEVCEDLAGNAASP
Method in brief: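 Transient HepG2 transfection, NR-Gal4 chimera driving GAL4-UAS reporters; 24 h compound exposure; total RNA, oligo(dT) RT, PCR, fluorescent primer extension, capillary electrophoresis. Upward direction vs DMSO control.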

[4] = read-out: E-selectin (Homo sapiens) (UniProt P16581); experiment: BSK_3C_Eselectin: BioMAP Diversity Plus: 3C Assay for Eselectin Biomarker Activity (AID 2283015); settings: primary human endothelial cells (HUVEC); actives raise or lower the signal
Method in brief: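 HUVEC, 3C stimulation; compound exposure 24 h; E-selectin by ELISA; gain- or loss-of-signal fitted bidirectionally vs DMSO baseline.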

[5] = read-out: Interleukin-1 alpha (IL1a), IL1A (gene 3552); experiment: BSK_BE3C_IL1a: BioMAP Diversity Plus: BE3C Assay for Interleukin-1 alpha (IL1a) Biomarker Activity (AID 2283016); settings: primary human bronchial epithelial cells; actives raise or lower the signal
Method in brief: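 ELISA read-out of IL-1a from human lung bronchial epithelial primary cells, 24 h post-dose. Gain or loss of signal fitted relative to DMSO negative control.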

[6] = read-out: Monocyte Chemoattractant Protein-1 (MCP1), CCL2 (gene 6347); experiment: BSK_3C_MCP1: BioMAP Diversity Plus: 3C Assay for Monocyte Chemoattractant Protein-1 (MCP1) Biomarker Activity (AID 2283017); settings: primary human endothelial cells (HUVEC); actives raise or lower the signal
Method in brief: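 HUVEC, 3C system; 24 h chemical exposure; MCP-1 by ELISA; bidirectional curve fit vs DMSO baseline.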

[7] = read-out: Monocyte Chemoattractant Protein-1 (MCP1), CCL2 (gene 6347); experiment: BSK_4H_MCP1: BioMAP Diversity Plus: 4H Assay for Monocyte Chemoattractant Protein-1 (MCP1) Biomarker Activity (AID 2283018); settings: primary human endothelial cells (HUVEC); actives raise or lower the signal
Method in brief: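 HUVEC primary cells, 24 h post-dose, MCP-1 by ELISA. Gain or loss of signal fitted bidirectionally vs DMSO baseline. Cytotoxicity: SRB stain (0.1% after 10% TCA fixation), read 560 nm, parallel cultures.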

[8] = read-out: Human Leukocyte Antigen - DR isotype (HLADR), HLA-DRA (gene 3122); experiment: BSK_3C_HLADR: BioMAP Diversity Plus: 3C Assay for Human Leukocyte Antigen - DR isotype (HLADR) Biomarker Activity (AID 2283019); settings: primary human endothelial cells (HUVEC); actives raise or lower the signal
Method in brief: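 HUVEC, 3C stimulation, 24 h post-dose; HLA-DR by ELISA; bidirectional curve fit vs DMSO baseline; gain or loss of signal scored.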

[9] = molecular target: Retinoic acid receptor RXR-alpha (Homo sapiens) (UniProt P19793); experiment: ATG_RXRa_TRANS: Attagene TRANS-FACTORIAL HepG2 Assay for human Retinoid X Receptor alpha (RXRa) (AID 2283012; active = hit-call score of the fitted dose curve at least 0.9, where 1 is the maximum)
Chain of Retinoic acid receptor RXR-alpha (Homo sapiens) (P19793 whole entry, looked up, the tested form may be a part): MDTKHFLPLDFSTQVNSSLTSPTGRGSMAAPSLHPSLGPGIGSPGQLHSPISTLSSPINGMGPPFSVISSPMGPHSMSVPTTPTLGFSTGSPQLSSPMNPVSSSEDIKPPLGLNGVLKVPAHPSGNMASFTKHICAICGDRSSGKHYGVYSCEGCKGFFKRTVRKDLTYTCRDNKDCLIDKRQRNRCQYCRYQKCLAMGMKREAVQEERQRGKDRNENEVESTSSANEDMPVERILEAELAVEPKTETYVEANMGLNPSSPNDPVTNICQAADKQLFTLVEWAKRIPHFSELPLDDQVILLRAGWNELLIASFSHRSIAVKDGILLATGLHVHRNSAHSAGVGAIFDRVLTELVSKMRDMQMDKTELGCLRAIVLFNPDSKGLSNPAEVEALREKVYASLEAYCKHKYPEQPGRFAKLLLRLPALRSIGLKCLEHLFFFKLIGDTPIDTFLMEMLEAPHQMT
Method in brief: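 Read-out: fluorescent reporter-transcript fragments quantified by capillary electrophoresis after RT-PCR. Transiently transfected HepG2 cells carrying GAL4-UAS reporters and NR-GAL4 chimeras were exposed to chemical for 24 h; activity scored as increase over DMSO.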

[10] = read-out: Interleukin-8 (IL8), CXCL8 (gene 3576); experiment: BSK_3C_IL8: BioMAP Diversity Plus: 3C Assay for Interleukin-8 (IL8) Biomarker Activity (AID 2283020); settings: primary human endothelial cells (HUVEC); actives raise or lower the signal
Method in brief: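 HUVEC, 3C stimulation; 24 h compound exposure; IL-8 read by ELISA; gain or loss of signal fitted relative to DMSO control.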

Measured: AC50

Chain of E-selectin (Homo sapiens) (P16581 whole entry, looked up): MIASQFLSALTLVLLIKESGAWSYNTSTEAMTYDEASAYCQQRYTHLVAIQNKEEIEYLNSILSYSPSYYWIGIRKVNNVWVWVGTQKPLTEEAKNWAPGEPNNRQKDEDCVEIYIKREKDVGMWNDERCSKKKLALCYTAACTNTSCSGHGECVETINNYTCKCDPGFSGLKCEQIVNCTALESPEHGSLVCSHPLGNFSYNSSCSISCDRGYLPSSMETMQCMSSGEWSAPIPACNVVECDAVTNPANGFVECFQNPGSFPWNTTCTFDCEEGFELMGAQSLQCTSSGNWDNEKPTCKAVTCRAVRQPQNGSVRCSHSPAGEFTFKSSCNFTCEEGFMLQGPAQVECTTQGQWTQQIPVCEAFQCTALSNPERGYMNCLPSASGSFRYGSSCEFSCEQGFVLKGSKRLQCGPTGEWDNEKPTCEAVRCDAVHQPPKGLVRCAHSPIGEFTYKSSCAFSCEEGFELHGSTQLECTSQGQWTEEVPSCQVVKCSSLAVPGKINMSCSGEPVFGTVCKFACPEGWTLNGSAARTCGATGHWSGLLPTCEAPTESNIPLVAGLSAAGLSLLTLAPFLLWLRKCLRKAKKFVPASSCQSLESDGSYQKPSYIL

Cc1cc2c(cc1C(F)(F)F)N(C(=O)Nc1ccc(Oc3cccnc3C)nc1)CC2
active: [8] 18.4 µM
not listed: [9] | [10]
inactive: all other assays above

O=C1CCC(C2CCCCC2)CC1
not listed: [10]
inactive: all other assays above

CC/C(=C(/CC)c1ccc(O)cc1)c1ccc(O)cc1
inactive: [9] | [2]
active: [2] 6.68 µM [middle of 4 runs] | [4] 31.5 µM | [5] 29.9 µM | [6] 31 µM | [7] 15.9 µM | [8] 27.7 µM | [10] 32.6 µM

CO[C@H]1/C=C/O[C@@]2(C)Oc3c(C)c(O)c4c(O)c(c(/C=N/N5CCN(C)CC5)c(O)c4c3C2=O)NC(=O)/C(C)=C\C=C\[C@H](C)[C@H](O)[C@@H](C)[C@@H](O)[C@@H](C)[C@H](OC(C)=O)[C@@H]1C
not listed: [2]
inactive: all other assays above

NCc1cccc(C2CCN(C(=O)c3ccc(C#Cc4ccccc4F)o3)CC2)c1
inactive: [1] | [9] | [2] | [3]
active: [4] 35.6 µM | [5] 15 µM | [6] 20.8 µM | [7] 20 µM | [8] 11.3 µM | [10] 23.1 µM

O=C1c2ccccc2C(=O)N1CCc1noc(-c2ccc(CN3CCCCCC3)s2)n1
active: [8] 26.7 µM
not listed: [2] | [10]
inactive: all other assays above

Oc1ccccc1
not listed: [2] | [3]
inactive: all other assays above

Cc1ncc(CO)c(CO)c1O
not listed: [3] | [10]
inactive: all other assays above

COc1cc(C(=O)NC2CCN(C)CC2)ccc1Nc1ncc2c(n1)N(C1CCCC1)CC(F)(F)C(=O)N2C
active: [4] 17.2 µM | [5] 10.2 µM | [6] 12 µM | [7] 5.15 µM | [8] 4.47 µM | [10] 7.74 µM
inactive: [1] | [9] | [2] | [3]

O=C(O)c1ccccc1C(=O)OCc1ccccc1
not listed: [2] | [3]
inactive: all other assays above

O=C(O)Cc1cc(I)c(Oc2ccc(O)c(I)c2)c(I)c1
active: [5] 25.5 µM
not listed: [2] | [3] | [10]
inactive: all other assays above

CCCCCCCCCCCCO
inactive: [1] | [9] | [2] | [3]
active: [4] 31 µM | [5] 19.8 µM | [6] 31 µM | [7] 31.9 µM | [8] 31.3 µM | [10] 36 µM

CCCCOC(=O)c1ccc(O)cc1
active: [2] 26.9 µM and 26.4 µM
inactive: [9] | [2] | [3] | [4] | [5] | [6] | [7] | [8]

C[C@]12CC[C@@H]3c4ccc(O)cc4CC[C@H]3[C@@H]1CC[C@H]2O
active: [4] 8.58 µM | [6] 14.3 µM | [8] 21.3 µM | [10] 13 µM
inactive: all other assays above

O=CCCCC=O
active: [4] 33.7 µM | [5] 33.2 µM | [8] 29.5 µM
not listed: [3]
inactive: all other assays above

CCCCCCCCCCCO
inactive: [3] | [5] | [6] | [7]
active: [1] 159 µM | [9] 179 µM | [2] 47.8 µM | [4] 32 µM | [8] 31 µM | [10] 28.6 µM

O=c1[nH]sc2ccccc12
inactive: [1] | [2] | [3]
active: [4] 13.5 µM | [5] 27.7 µM | [6] 11.7 µM | [7] 11.6 µM | [8] 5.39 µM
